Laboratory results published in PubChem BioAssay (NCATS).
Results filed as inconclusive are left out. Values without a mark were called inactive. The source made the active and inactive calls. Calls follow the shape of the dose curve; as a rule, active = well fitted curve in the direction sought with a large enough effect; inconclusive = small, poorly fitted or top-dose-only effect, or another doubt; inactive = no such curve, though single readings can be large; an effect the other way counts as inactive or inconclusive.

Biological target: Rap guanine nucleotide exchange factor 3 (Homo sapiens) (UniProt O95398)
Test: Confirmatory qHTS for antagonist of cAMP-regulated guanine nucleotide exchange factor 3 (EPAC1) (AID 1645880); also: nearly all actives have a fitted effect of over 55% in size;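 as to activity, negative = inhibition: plate controls were DMSO only for no effect and full effect of the ATA control for full effect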
Details: EPAC1 Rap1B-BODIPY-GDP exchange, fluorescence; series mostly up to 115 µM; activity, negative = inhibition: at the top concentration
In short: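 Nucleotide exchange uses 100 nM EPAC1, 250 nM RAP1B-BODIPY-GDP and 50 uM GDP, with compounds in a concentration-titration series. After 5 min at room temperature, fluorescence (480 nm ex/540 nm em) is read every 5 min for 30 min. Data are normalized to control ATA and DMSO.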
Potency is read from the fitted curve at half-maximal effect.

Chain of Rap guanine nucleotide exchange factor 3 (Homo sapiens) (O95398 whole entry, looked up): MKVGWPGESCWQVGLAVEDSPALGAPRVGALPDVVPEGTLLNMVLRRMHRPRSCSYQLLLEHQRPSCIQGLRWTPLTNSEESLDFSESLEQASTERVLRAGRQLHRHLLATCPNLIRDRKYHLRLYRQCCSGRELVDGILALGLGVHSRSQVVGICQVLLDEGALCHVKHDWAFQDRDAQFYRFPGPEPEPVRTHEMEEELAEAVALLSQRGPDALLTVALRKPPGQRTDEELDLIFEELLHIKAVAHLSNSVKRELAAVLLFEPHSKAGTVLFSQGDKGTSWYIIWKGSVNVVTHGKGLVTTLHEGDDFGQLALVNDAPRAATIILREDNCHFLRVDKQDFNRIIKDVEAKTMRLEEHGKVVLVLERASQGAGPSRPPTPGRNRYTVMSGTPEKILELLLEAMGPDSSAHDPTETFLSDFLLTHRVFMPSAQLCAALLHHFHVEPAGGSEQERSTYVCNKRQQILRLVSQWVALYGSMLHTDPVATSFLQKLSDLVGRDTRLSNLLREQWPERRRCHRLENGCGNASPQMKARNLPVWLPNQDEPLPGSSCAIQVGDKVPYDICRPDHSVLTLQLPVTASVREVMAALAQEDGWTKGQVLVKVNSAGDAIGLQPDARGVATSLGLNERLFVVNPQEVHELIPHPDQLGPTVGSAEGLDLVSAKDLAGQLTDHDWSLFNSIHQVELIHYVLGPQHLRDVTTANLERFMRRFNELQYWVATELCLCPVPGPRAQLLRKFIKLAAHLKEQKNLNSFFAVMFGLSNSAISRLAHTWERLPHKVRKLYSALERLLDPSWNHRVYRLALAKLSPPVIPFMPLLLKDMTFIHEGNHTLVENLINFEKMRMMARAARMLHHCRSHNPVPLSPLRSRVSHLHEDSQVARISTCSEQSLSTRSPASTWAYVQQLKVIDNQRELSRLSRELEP

In the case of `CCCCC(=O)N(c1ccc(C(=O)O)cc1)c1nc(-c2ccc(Cl)cc2)c(CC)s1`, the Potency is reported as 50.1 µM (active).
`COC1=CC(=O)c2c(ccc3ncnc(N)c23)C1=O` was tested, and the Potency was 19 µM (active).
`O=C(N/N=C/c1c(O)n(-c2ccccc2Cl)c(=O)c2ccccc12)c1cccnc1` was tested, and the Potency was 3.38 µM (active).
In the case of `CC(/C=C1\SC(=S)N(C(C(=O)O)C(C)C)C1=O)=C\c1ccccc1` (stereo unspecified), the Potency is reported as 47.8 µM (active).
For `CC(=O)N(/N=C1/C(=O)Nc2ccccc21)c1ccccc1`, the Potency was 67.5 µM (active).

Point of comparison: `COc1cccc2c(N/N=C/c3ccco3)cc(C)nc12`, “activity, negative = inhibition” value -23.9%. Against it:
- COc1ccc(N2CCN(C(=O)CCc3ccccc3OC)CC2)cc1 — higher, -8.5%
- COc1c(-c2ccccc2)oc2c(ccc3occc32)c1=O — higher, -15.9%
- CC(C)(C)[C@H](N)C(=O)N[C@H]1CCC2C3CC=C4C[C@@H](O)CC[C@]4(C)C3CC[C@@]21C (stereo partly specified) — higher, -12%
- CC(C)CNC(=O)c1c(-c2ccccc2)c(-c2ccccc2)nn(C)c1=O — lower, -28.7%
- CC(OC(=O)CCN1C(=O)C2CC=CCC2C1=O)C(=O)Nc1cccc(C#N)c1 (stereo unspecified) — higher, -7.82%
- CN(C)C(=S)Oc1ccccc1-c1ccccc1OC(=S)N(C)C — higher, -18.3%
- Cc1ccccc1OCCC(=O)OCC(=O)N1CCN(S(=O)(=O)c2ccc(Cl)cc2)CC1 — higher, -20.8%
- O=c1oc2cc(O)ccc2cc1-c1nc2ccccc2o1 — higher, 111%
- O=C1NC(=O)C2(N1)C(=O)c1cccc3cccc2c13 (stereo unspecified) — higher, 88.2%
- Nc1ccc(-c2c3ccc(=O)cc-3oc3cc(O)ccc23)c(C(=O)O)c1 — higher, 232%
- CCCCN(C(=O)CSCC(=O)Nc1ccc(C)cc1)c1c(N)n(CCCC)c(=O)[nH]c1=O — higher, -18.7%
- CCN(CC)c1ccc2oc(=O)c(C)nc2c1 — higher, 41.1%
- COc1cc2c(cc1OC)-c1cc(NC3CCCCC3)nc(=O)n1CC2 — higher, -19.7%
- CN(CCc1ccccn1)C(=O)Nc1ccc(F)cc1 — lower, -26.3%
- OC1C2CN3CCN(C2)CC1(Cc1ccccc1)C3 (stereo unspecified) — higher, -13.1%
- COc1ccccc1C(=O)NC(CCSC)C(=O)NCc1ccccn1 (stereo unspecified) — higher, -17.2%
- CN(Cc1ccccc1)S(=O)(=O)c1ccc(Cl)c(C(=O)NCc2ccncc2)c1 — higher, -17.8%
- CC1CC1C(=O)OCC(=O)NNC(=O)COc1ccc(Br)cc1 (stereo unspecified) — higher, -12.7%
- CC(C)(C)c1nc(-c2ccccc2)nc2c1OCCC2 — higher, -17.5%
- CCCn1c(N)c(C(=O)CSc2n[nH]c(-c3ccc(C)cc3)n2)c(=O)[nH]c1=O — higher, -16.3%

Biological target: Rap guanine nucleotide exchange factor 3 (Homo sapiens) (UniProt O95398)
Test: Confirmatory qHTS for agonist of cAMP-regulated guanine nucleotide exchange factor 3 (EPAC1) (AID 1645881); also: nearly all actives have a fitted effect of over 75% in size;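 as to activation: EPAC1 catalysed release of BODIPY-GDP from Rap1B seen as fluorescence loss; 100% = effect of cAMP agonist control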
Details: EPAC1 Rap1B BODIPY-GDP exchange fluorescence; series mostly up to 154 µM; activation: at the top concentration

Point of comparison: `CN(C)C(=S)Oc1ccccc1-c1ccccc1OC(=S)N(C)C`, “activation” value 18.4%. Against it:
- CCCCC(=O)N(c1ccc(C(=O)O)cc1)c1nc(-c2ccc(Cl)cc2)c(CC)s1 — lower, -13.2%
- COc1ccc(N2CCN(C(=O)CCc3ccccc3OC)CC2)cc1 — lower, 13.8%
- CC(C)(C)[C@H](N)C(=O)N[C@H]1CCC2C3CC=C4C[C@@H](O)CC[C@]4(C)C3CC[C@@]21C (stereo partly specified) — lower, 6.22%
- CC(C)CNC(=O)c1c(-c2ccccc2)c(-c2ccccc2)nn(C)c1=O — lower, 15.4%
- C/C(=N\N1C(=O)c2ccccc2NC1c1ccco1)c1ccccc1O (stereo unspecified) — higher, 19.7%
- CC(OC(=O)CCN1C(=O)C2CC=CCC2C1=O)C(=O)Nc1cccc(C#N)c1 (stereo unspecified) — lower, 2.28%
- Cc1ccccc1OCCC(=O)OCC(=O)N1CCN(S(=O)(=O)c2ccc(Cl)cc2)CC1 — lower, 2.97%
- COc1cccc2c(N/N=C/c3ccco3)cc(C)nc12 — lower, 16.5%
- CCOc1ccc(CCNc2ncnc3onc(-c4ccc(Cl)cc4)c23)cc1OCC — lower, 0.434%
- COC1=CC(=O)c2c(ccc3ncnc(N)c23)C1=O — lower, -32%
- O=C1CCN(Cc2ccccc2)CCN1[C@H](COc1ccccc1)Cc1ccccc1 — lower, 10.2%
- O=C(N/N=C/c1c(O)n(-c2ccccc2Cl)c(=O)c2ccccc12)c1cccnc1 — lower, 15.2%
- CCCCN(C(=O)CSCC(=O)Nc1ccc(C)cc1)c1c(N)n(CCCC)c(=O)[nH]c1=O — lower, -11.1%
- COc1cc2c(cc1OC)-c1cc(NC3CCCCC3)nc(=O)n1CC2 — lower, 0.468%
- CN(CCc1ccccn1)C(=O)Nc1ccc(F)cc1 — lower, -1.37%
- OC1C2CN3CCN(C2)CC1(Cc1ccccc1)C3 (stereo unspecified) — lower, 3.71%
- COc1ccccc1C(=O)NC(CCSC)C(=O)NCc1ccccn1 (stereo unspecified) — lower, 4.9%
- O=c1c2ccccc2oc2ccc(Oc3ccccc3)cc12 — lower, 8.55%
- COc1cccc(C(=O)N(Cc2cc3ccc(C)cc3nc2N(C)C)C2CC2)c1OC — lower, 2.85%
- COc1ccc(-c2nc3n(c(=O)c2C#N)CCS3)cc1 — lower, -0.892%
- CN(Cc1ccccc1)S(=O)(=O)c1ccc(Cl)c(C(=O)NCc2ccncc2)c1 — lower, 5.57%
- COc1ccc(-c2nn(-c3ccccc3)cc2/C=N/n2cnnc2)cc1OC — lower, 12.9%
- COC(=O)c1ccc(/C=C2\CCn3c2nc2cc(C(=O)O)ccc2c3=O)cc1 — lower, -0.302%
- CC(/C=C1\SC(=S)N(C(C(=O)O)C(C)C)C1=O)=C\c1ccccc1 (stereo unspecified) — lower, 1.46%
- Nc1ccn(C2C=CC(CO)O2)c(=O)n1 (stereo unspecified) — lower, 11.5%
- CC1CC1C(=O)OCC(=O)NNC(=O)COc1ccc(Br)cc1 (stereo unspecified) — lower, 5.69%
- CC(=O)N(/N=C1/C(=O)Nc2ccccc21)c1ccccc1 — lower, -12.8%
- Cc1ccc(NC(=O)C2CCCN2S(=O)(=O)c2cccc3nsnc23)c(Br)c1 (stereo unspecified) — lower, 3.69%
- Cc1ccc(C)c(N2CCN(C(=O)CCc3nc(-c4ccc(Cl)cc4)no3)CC2)c1 — lower, 2.15%
- Cc1cccc(Cn2cc(SCC(=O)Nc3nccs3)c3ccccc32)c1 — lower, -1.82%
- CC(C)(C)c1nc(-c2ccccc2)nc2c1OCCC2 — lower, -5.67%
- COc1cc(NC(=S)NCCC(c2ccccc2)c2ccccc2)cc(OC)c1 — lower, 17.2%
- CCCn1c(N)c(C(=O)CSc2n[nH]c(-c3ccc(C)cc3)n2)c(=O)[nH]c1=O — lower, -9.46%

In the case of `COc1c(-c2ccccc2)oc2c(ccc3occc32)c1=O`, the Potency is reported as “inactive”.
`O=c1oc2cc(O)ccc2cc1-c1nc2ccccc2o1` was tested, and the Potency was 100 µM (active).
For `O=C1NC(=O)C2(N1)C(=O)c1cccc3cccc2c13` (stereo unspecified), the Potency was 112 µM (active).
In the case of `Nc1ccc(-c2c3ccc(=O)cc-3oc3cc(O)ccc23)c(C(=O)O)c1`, the Potency is reported as 100 µM (active).
With `CCN(CC)c1ccc2oc(=O)c(C)nc2c1` the Potency was 100 µM (active).
For `CCN(CC)c1ccc2cc(-c3nnc(Nc4ccc(C)cc4)s3)c(=O)oc2c1`, the Potency was 112 µM (active).
